Results published in PubChem BioAssay.
For part of these data: Potency and affinity values are given separately. The list shows a part of the results. Active and inactive are the calls of the source.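 Rule for the calls, unless noted: active = calcium signal ratio cut to more than 3 SD under the fully stimulated control mean yet still positive, in both repeats and the primary screen; inactive = the rest.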

Key:
[1] = system: TRPC4 beta (transient receptor potential cation channel C4), mouse; assay: activators of mouse TRPC4 channel, confirmation, cell-based, Fluo4 calcium, HEK293 TRPC4beta/mu-opioid, duplicates, 10 µM (AID 2426;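 active = fluorescence ratio normalized to control raised more than 50% in primary screen plus both repeat runs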); conditions: Fluo4 calcium fluorescence, at 10 µM; stronger effect = higher value
[2] = system: transient receptor potential cation channel C4 beta (TRPC4), mouse; assay: activators of mouse TRPC4 channel, confirmation, cell-based, second round, Fluo4, HEK293 TRPC4beta/mu-opioid, 1 µM (AID 2461;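 active = primary screen active and over 50% activation in each of two duplicate runs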); conditions: Fluo4 calcium fluorescence, at 1 µM; stronger effect = higher value
[3] = system: TRPC4 (transient receptor potential cation channel C4 beta), mouse; assay: positive allosteric modulators of mouse TRPC4, confirmation, cell-based, second round, Fluo-4, HEK293 TRPC4beta/mu-opioid, 1 µM (AID 2554;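 active = primary screen hit whose fluorescence ratio, in both repeats, exceeds the weak agonist control mean by 3 SD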); conditions: DAMGO EC20, Fluo-4 calcium flux, at 1 µM; stronger effect = higher value
[4] = system: TRPC4 beta (transient receptor potential cation channel C4), mouse; assay: positive allosteric modulators of mouse TRPC4, confirmation, cell-based, Fluo-4, HEK293 TRPC4beta/mu-opioid (AID 2555;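 active = primary screen hit whose calcium fluorescence ratio, in both repeats, exceeds the weak agonist control mean by 3 SD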); conditions: DAMGO EC20, Fluo-4 calcium flux, at 10 µM; stronger effect = higher value
[5] = target: Short transient receptor potential channel 4 (Mus musculus) (UniProt Q9QUQ5); assay: inhibitors of mouse TRPC4 channel, confirmation, cell-based, Fluo4, HEK293 TRPC4beta/mu-opioid (AID 2636;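 active = calcium signal cut by more than 3 SD below the full-agonist control yet still positive, in both repeats and the earlier primary screen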); conditions: DAMGO, Fluo4 calcium flux, at 10 µM; stronger effect = higher value
Chain of Short transient receptor potential channel 4 (Mus musculus) (Q9QUQ5 whole entry, looked up): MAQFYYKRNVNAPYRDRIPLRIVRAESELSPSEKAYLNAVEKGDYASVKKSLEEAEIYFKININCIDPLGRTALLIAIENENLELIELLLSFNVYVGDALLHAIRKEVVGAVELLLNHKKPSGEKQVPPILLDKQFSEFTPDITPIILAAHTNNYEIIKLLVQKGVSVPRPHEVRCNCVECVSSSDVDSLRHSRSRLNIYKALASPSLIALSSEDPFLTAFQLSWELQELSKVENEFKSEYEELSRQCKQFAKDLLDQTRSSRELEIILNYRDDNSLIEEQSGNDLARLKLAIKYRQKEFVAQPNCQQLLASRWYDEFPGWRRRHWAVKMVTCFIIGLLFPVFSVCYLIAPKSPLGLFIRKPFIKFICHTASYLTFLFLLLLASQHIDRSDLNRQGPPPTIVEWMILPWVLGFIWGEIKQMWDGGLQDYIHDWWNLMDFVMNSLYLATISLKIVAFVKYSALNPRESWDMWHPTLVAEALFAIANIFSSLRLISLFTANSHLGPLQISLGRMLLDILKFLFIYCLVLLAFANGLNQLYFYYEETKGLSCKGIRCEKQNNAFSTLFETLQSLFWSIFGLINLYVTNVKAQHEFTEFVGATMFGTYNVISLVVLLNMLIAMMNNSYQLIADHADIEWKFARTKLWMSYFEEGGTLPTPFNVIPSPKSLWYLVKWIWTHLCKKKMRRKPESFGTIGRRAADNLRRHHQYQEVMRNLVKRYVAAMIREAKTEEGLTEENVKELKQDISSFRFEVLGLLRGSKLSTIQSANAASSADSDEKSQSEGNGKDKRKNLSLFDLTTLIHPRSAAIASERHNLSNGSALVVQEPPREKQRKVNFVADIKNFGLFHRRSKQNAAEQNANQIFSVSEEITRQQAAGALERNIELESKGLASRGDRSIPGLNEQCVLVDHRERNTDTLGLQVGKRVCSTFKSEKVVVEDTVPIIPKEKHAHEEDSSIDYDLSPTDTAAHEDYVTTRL

[6] = target: Short transient receptor potential channel 4 (Mus musculus) (UniProt Q9QUQ5); assay: inhibitors of mouse TRPC4 channel, confirmation, cell-based, second round, Fluo4, HEK293 TRPC4beta/mu-opioid, 1 µM (AID 2637); conditions: Fluo4 calcium flux, DAMGO, at 1 µM; stronger effect = higher value
[7] = target: Short transient receptor potential channel 4 (Mus musculus) (UniProt Q9QUQ5); assay: mouse TRPC4 channel activators, dose response, cell-based, HEK293 TRPC4/mu-opioid, Fluo-4 calcium (AID 434937;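 active = primary screen activator hit with a dose response curve and TRPC4 channel activation at any tested dose; inactive = no activation, no dose response, or not a primary hit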)
[8] = target: Short transient receptor potential channel 4 (Mus musculus) (UniProt Q9QUQ5); assay: TRPC4 positive allosteric modulators, dose response, cell-based, HEK293 TRPC4/mu-opioid, Fluo-4 calcium, EC20 DAMGO (AID 434941;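 active = earlier screen potentiator hit that boosts the TRPC4 ion channel at some dose, with a dose response; inactive = no potentiation, no dose response, or not a prior hit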;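 note: calcium entry triggered by an EC20 dose of DAMGO at the co-expressed mu-opioid receptor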)
[9] = target: Short transient receptor potential channel 4 (Mus musculus) (UniProt Q9QUQ5); assay: mouse TRPC4 channel inhibitors, dose response, cell-based, HEK293 TRPC4/mu-opioid, Fluo-4 calcium (AID 434942;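 active = primary screen inhibitor hit that blocks the TRPC4 channel at some tested dose, yielding a dose curve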)
[10] = target: Short transient receptor potential channel 6 (Mus musculus) (UniProt Q61143); assay: inhibition of mouse TRPC6 channel, confirmation, selectivity assay for TRPC4 inhibitor project, cell-based, HEK293, membrane potential dye, duplicate (AID 434948;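 active = active in primary screen and both duplicates, each dropping signal beyond three positive-control SD with fluorescence still positive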); conditions: HEK293 TRPC6, membrane potential dye fluorescence, at 10 µM; inhibition: stronger effect = higher value, stimulated with maximal-effect acetylcholine unless noted; outcome: stimulated with maximal-effect acetylcholine unless noted
Chain of Short transient receptor potential channel 6 (Mus musculus) (Q61143 whole entry, looked up): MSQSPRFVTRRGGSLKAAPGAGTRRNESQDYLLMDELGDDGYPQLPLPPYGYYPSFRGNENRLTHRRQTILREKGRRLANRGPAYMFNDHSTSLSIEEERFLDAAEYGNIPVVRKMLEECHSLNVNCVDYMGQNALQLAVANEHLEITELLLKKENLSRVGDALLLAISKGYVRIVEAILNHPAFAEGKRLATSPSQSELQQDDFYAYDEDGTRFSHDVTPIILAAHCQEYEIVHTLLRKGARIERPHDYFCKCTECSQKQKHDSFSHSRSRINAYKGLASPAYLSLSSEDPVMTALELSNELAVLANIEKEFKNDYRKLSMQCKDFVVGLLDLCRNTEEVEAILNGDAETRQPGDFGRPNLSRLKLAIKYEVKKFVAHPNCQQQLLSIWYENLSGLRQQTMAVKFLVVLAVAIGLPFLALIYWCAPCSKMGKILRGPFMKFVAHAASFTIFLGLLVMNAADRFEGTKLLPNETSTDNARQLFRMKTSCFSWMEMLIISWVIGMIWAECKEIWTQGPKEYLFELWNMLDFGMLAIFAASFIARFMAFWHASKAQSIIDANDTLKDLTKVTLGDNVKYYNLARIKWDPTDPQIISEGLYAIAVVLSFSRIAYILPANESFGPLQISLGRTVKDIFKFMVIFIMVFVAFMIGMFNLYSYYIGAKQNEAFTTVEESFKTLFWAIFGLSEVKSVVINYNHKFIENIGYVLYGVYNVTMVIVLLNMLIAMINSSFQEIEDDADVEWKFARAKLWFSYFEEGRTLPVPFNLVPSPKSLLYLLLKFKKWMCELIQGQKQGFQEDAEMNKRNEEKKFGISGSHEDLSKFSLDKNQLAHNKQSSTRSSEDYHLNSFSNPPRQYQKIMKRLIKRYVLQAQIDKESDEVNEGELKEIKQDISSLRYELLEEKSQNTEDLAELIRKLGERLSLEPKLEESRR

[11] = target: Short transient receptor potential channel 6 (Mus musculus) (UniProt Q61143); assay: activation of mouse TRPC6 channel, confirmation, selectivity assay for TRPC4 activator project, cell-based, HEK293, membrane potential dye, duplicate (AID 434950;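 active = membrane potential signal rise above negative control mean plus 3 SD in both duplicates, also active in the earlier TRPC4 screen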;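 for activation: 0% = buffer only wells and 100% = acetylcholine maximal-effect wells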); conditions: HEK293 TRPC6, membrane potential fluorescence, at 10 µM; stronger effect = higher value
[12] = target: Short transient receptor potential channel 6 (Mus musculus) (UniProt Q61143); assay: TRPC6 potentiation by TRPC4 potentiator hits, confirmation, selectivity assay for TRPC4 potentiator project, HEK293 cells, membrane potential dye, duplicate (AID 434952;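 active = compound raising the membrane signal above positive-control mean plus 3 SD in both repeats, and a primary screen hit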); conditions: HEK293 TRPC6, membrane potential dye fluorescence, at 10 µM; maximal acetylcholine added after compound unless noted
[13] = target: Short transient receptor potential channel 4 (Mus musculus) (UniProt Q9QUQ5); assay: calcium flux activators in TRPC4/5HT1a cells, counter-screen for TRPC4 activator project, cell-based, second counter screen, HEK293 TRPC4/5HT1a, Fluo-4 (AID 434977;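 active = calcium signal rise above buffer-control mean plus 5 SD in both duplicates, and also a hit in the primary screen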); conditions: Fluo-4 calcium flux, at 10 µM; stronger effect = higher value
[14] = calcium flux inhibitors in TRPC4/5HT1a cells, confirmation, counter-screen for TRPC4 inhibitor project, cell-based, second counter screen, HEK293 TRPC4/5HT1a, Fluo-4 (AID 434978;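 active = primary screen active whose calcium signal fell more than 3 SD beyond the full-serotonin control mean in both duplicate plates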;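 note: serotonin given first at submaximal then at maximal dose after compound preincubation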); conditions: Fluo-4 calcium flux, at 10 µM; inhibition: stronger effect = higher value, serotonin added to trigger calcium flux unless noted; outcome: serotonin added to trigger calcium flux unless noted
[15] = system: TRPC4 (mouse), co-expressed with 5HT1a in HEK293; assay: calcium flux potentiators in TRPC4/5HT1a cells, confirmation, counter-screen for TRPC4 potentiator project, cell-based, second counter screen, HEK293 TRPC4/5HT1a, Fluo-4 (AID 434979;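 active = signal rise over 3 SD above mean of control wells given weak agonist, in both repeats and first screen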); conditions: Fluo-4 calcium flux, at 10 µM; outcome: serotonin added at its EC20 dose unless noted; potentiation: stronger effect = higher value, serotonin added at its EC20 dose unless noted
[16] = calcium flux activation in mu-opioid HEK293 cells, confirmation, counter-screen for TRPC4 activator project, cell-based, HEK293 mu-opioid receptor line (AID 449723;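 active = hit in primary screen, with calcium signal over 5 SD above buffer well mean in both duplicates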;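 note: counter screen cells carry the mu-opioid receptor alone and lack TRPC4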); conditions: Fluo-4 calcium fluorescence, at 10 µM; stronger effect = higher value
[17] = calcium flux enhancement in mu-opioid HEK293 cells, confirmation, counter-screen for TRPC4 allosteric potentiator project, cell-based, HEK293 mu-opioid receptor line (AID 449724;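 active = calcium signal rise more than 3 SD above the low-dose agonist control mean, in both duplicate plates and the primary screen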); conditions: Fluo-4 calcium flux, at 10 µM; compound added before EC20 DAMGO stimulus unless noted
[18] = target: Inward rectifier potassium channel 2 (Mus musculus) (UniProt P35561); assay: mouse Kir2.1 channel blockers, retest, confirmation, cell-based, FluxOR thallium flux, duplicate (AID 2032;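 active = Primary-screen hit whose thallium flux fell at least 3 control SD below untreated wells in both duplicates, with normal baseline fluorescence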); conditions: Kir2.1-expressing cells, FluxOR thallium flux fluorescence, at 10 µM; stronger effect = lower value
Chain of Inward rectifier potassium channel 2 (Mus musculus) (P35561 whole entry, looked up): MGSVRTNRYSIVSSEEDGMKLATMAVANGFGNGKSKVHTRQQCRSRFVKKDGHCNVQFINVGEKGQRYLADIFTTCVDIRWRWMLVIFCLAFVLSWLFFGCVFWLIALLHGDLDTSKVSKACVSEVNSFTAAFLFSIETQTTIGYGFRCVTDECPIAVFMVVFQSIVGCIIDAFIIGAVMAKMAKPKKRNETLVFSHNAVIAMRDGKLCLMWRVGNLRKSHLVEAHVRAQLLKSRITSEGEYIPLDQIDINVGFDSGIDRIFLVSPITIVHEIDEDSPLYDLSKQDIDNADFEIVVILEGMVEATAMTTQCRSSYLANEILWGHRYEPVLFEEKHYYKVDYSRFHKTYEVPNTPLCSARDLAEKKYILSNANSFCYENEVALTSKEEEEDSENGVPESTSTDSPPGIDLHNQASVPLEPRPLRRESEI

[19] = nonspecific thallium flux effects in parental HEK293 cells, confirmation, counter-screen for Kir2.1 inhibitor project, cell-based, FluxOR thallium flux, duplicate, single concentration (AID 2105;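 active = dye signal at least 3 control SD above or below untreated wells in both duplicates, raw fluorescence within 3, either direction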); conditions: FluxOR thallium flux fluorescence, at 10 µM; 0% = unstimulated blank wells
[20] = thallium flux activation in parental CHO cells, counter-screen for KCNQ1 potentiator project (AID 493006;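 active = duplicate-averaged activation above buffer control mean plus 5 SD of those controls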;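 note: fluorescence ratio of max minus min over baseline after K+ and Tl+ depolarization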); conditions: parental CHO-K1 cells, FluxOR thallium flux, at 10 µM; stronger effect = higher value

COC(=O)C1=C(c2cc3ccccc3s2)C[C@@H]2CC[C@H]1N2C(=O)NCCO
inactive: outcome [1] | outcome [2] | outcome [3] | outcome [4] | outcome [5] | outcome [6] | outcome [7] | outcome [8] | outcome [9] | outcome [10] | outcome [12] | outcome [13] | outcome [14] | outcome [15] | outcome [16] | outcome [17]
active: activation [11] 27%

CN(CCOc1ccc(C=C2C(=O)NC(=O)NC2=O)cc1)c1ccccn1
inactive: outcome [1] | outcome [2] | outcome [3] | outcome [4] | outcome [6] | outcome [7] | outcome [8] | outcome [9] | outcome [10] inactive [setting not given] | outcome [11] | outcome [12] inactive [setting not given] | outcome [13] | outcome [14] inactive [setting not given] | outcome [15] inactive [setting not given] | outcome [16] | outcome [17] inactive [setting not given]
active: inhibition [5] 61%

Cc1c(P(=S)(c2ccccc2)c2ccccc2)[n+]2ccccc2n1C
inactive: outcome [1] | outcome [2] | outcome [3] | outcome [4] | outcome [5] | outcome [6] | outcome [7] | outcome [8] | outcome [9] | outcome [10] | outcome [11] | outcome [12] | outcome [13] | outcome [14] | outcome [15] | outcome [16] | outcome [17]

COc1ccc(Br)cc1CNCCc1cccc(Cl)c1
inactive: outcome [19]
active: Tl flux remaining, % of negative control (stronger effect = lower value) [18] 15.5%

Clc1ccc2c(c1)C(c1ccccc1Cl)=NCc1nnc(N3CCN(CCOc4ccccc4)CC3)n1-2
active: potentiation [4] 9% | potentiation [15] 13.8%
inactive: outcome [1] | outcome [2] | outcome [3] | outcome [5] | outcome [6] | outcome [7] | outcome [8] | outcome [9] | outcome [10] | outcome [11] | outcome [12] | outcome [13] | outcome [14] | outcome [16] | outcome [17]

CC(Cc1ccccc1Sc1ccccc1)N(C)C (stereo not drawn)
inactive: outcome [1] | outcome [2] | outcome [3] | outcome [4] | outcome [5] | outcome [6] | outcome [7] | outcome [8] | outcome [9] | outcome [10] | outcome [11] | outcome [12] | outcome [13] | outcome [14] | outcome [15] | outcome [16] | outcome [17]

CCNCCNc1ccc([N+](=O)[O-])c2cccnc12
active: potentiation [3] 11%
inactive: outcome [1] | outcome [2] | outcome [4] | outcome [5] | outcome [6] | outcome [7] | outcome [8] | outcome [9] | outcome [10] | outcome [11] | outcome [12] | outcome [13] | outcome [14] | outcome [15] | outcome [16] | outcome [17]

FC(F)(F)c1ccc(CN2CCNCC2)cc1
active: potentiation [3] 26% | potentiation [4] 22% | potentiation [15] 25.6% [stronger effect = higher value]
inactive: outcome [1] | outcome [2] | outcome [5] | outcome [6] | outcome [7] | outcome [8] | outcome [9] | outcome [10] inactive [setting not given] | outcome [11] | outcome [12] inactive [setting not given] | outcome [13] | outcome [14] inactive [setting not given] | outcome [16] | outcome [17] inactive [setting not given]

C#CCN1C(=O)C2(C(C#N)=C(N)OC(C)=C2C(=O)OCc2ccccc2)c2ccccc21 (stereo not drawn)
active: potentiation [4] 11% | potentiation [15] 28.9%
inactive: outcome [1] | outcome [2] | outcome [3] | outcome [5] | outcome [6] | outcome [7] | outcome [8] | outcome [9] | outcome [10] | outcome [11] | outcome [12] | outcome [13] | outcome [14] | outcome [16] | outcome [17]

CCC1=Nc2cc(C(=O)N3CCC4(CC3)OCCO4)ccc2Sc2ccc(Br)cc21
inactive: outcome [1] | outcome [2] | outcome [3] | outcome [4] | outcome [5] | outcome [6] | outcome [7] | outcome [8] | outcome [9] | outcome [10] inactive [setting not given] | outcome [11] | outcome [12] inactive [setting not given] | outcome [13] | outcome [14] inactive [setting not given] | outcome [15] inactive [setting not given] | outcome [16] | outcome [17] inactive [setting not given]

COC(=O)C(Cc1ccc(N(CCCl)CCCl)cc1)N=Cc1ccccc1O (stereo not drawn)
inactive: outcome [1] | outcome [2] | outcome [3] | outcome [4] | outcome [5] | outcome [6] | outcome [7] | outcome [8] | outcome [9] | outcome [10] | outcome [11] | outcome [12] | outcome [13] | outcome [14] | outcome [15] | outcome [16] | outcome [17]

CCOc1cccc(=NC2CCCCC2)c2c(C)[nH]c(C)c12
active: Tl flux remaining, % of negative control (stronger effect = lower value) [18] 46.5%
inactive: outcome [19]

CN1CCN(c2cccc3c2C(=O)c2ccccc2C3=O)CC1
active: potentiation [3] 16% | potentiation [4] 8%
inactive: outcome [1] | outcome [2] | outcome [5] | outcome [6] | outcome [7] | outcome [8] | outcome [9] | outcome [10] | outcome [11] | outcome [12] | outcome [13] | outcome [14] | outcome [15] | outcome [16] | outcome [17]

COc1cc(-n2c(=S)[nH]c3ccc(C)cc3c2=O)c(Cl)cc1Cl
active: activation [20] 182%
inactive: outcome [18] | outcome [19]

Cc1ccc(-c2cc(-c3ccccc3)cc(-c3ccccc3)[n+]2-c2ccccc2)cc1
inactive: outcome [1] | outcome [2] | outcome [3] | outcome [5] | outcome [6] | outcome [7] | outcome [8] | outcome [9] | outcome [10] | outcome [11] | outcome [12] | outcome [13] | outcome [14] | outcome [16] | outcome [17]
active: potentiation [4] 18% | potentiation [15] 9.63%

Fc1ccc(N2CCN(Cc3ccc4c(c3)OCO4)CC2)cc1
active: Tl flux remaining, % of negative control (stronger effect = lower value) [18] 36.5%
inactive: outcome [19]
